The campaign covered roughly 1,500 compounds. About 460 (31%) were called active. Not all results are given here. Potency and affinity values are given separately. Values without a mark were called inactive.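 Rule for the calls: active = viability at or below 80% at any tested concentration, marking the compound as toxic; inactive = the rest.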
experiment: viability loss in THP-1 monocytes – THP-1 cells, cytotoxicity control for Vif-APOBEC3G degradation inhibitor project, dose response (AID 1117359); conditions: THP-1 viability, CellTiter-Glo luminescence, 72 h; series mostly up to 40 µM; viability: at the top concentration

| Structure (SMILES) | viability [%] |
| --- | --- |
| COc1ccc(NC(=O)CSc2nc3c(cc2C#N)CN(C)CC3)cc1 | 81.2 |
| COc1ccc(NC(=O)CCCSc2ccccc2)cc1 | 110 |
| COc1ccc(NC2=NC(C)(CO)CS2)cc1 (stereo unspecified) | 105 |
| CCOC(=O)/C(=C\c1ccccc1)NC(=O)c1ccccc1 | 101 |
| Cc1ccc(C2C(C#N)=C(N)Oc3c2oc(CO)cc3=O)o1 (stereo unspecified) | 98.5 |
| COc1ccc2cc(C3C(C#N)=C(N)OC(C)=C3C(C)=O)c(Cl)nc2c1 (stereo unspecified) | 96.4 |
| NS(=O)(=O)c1ccc(CCNC2CC(=O)N(Cc3ccccc3)C2=O)cc1 (stereo unspecified) | 101 |
| CN(Cc1cn(C)nc1-c1cccc(Cl)c1)Cc1nccn1C | 97 |
| Nc1cc(C(=O)O)ccc1N1CCCCC1 | 83.3 |
| Nc1ccc(N2CCN(CCCCN3C(=O)C4CCCN4C3=O)CC2)cc1 (stereo unspecified) | 87.8 |
| O=C(CN1C(=O)NC(c2ccc(F)cc2)C1=O)Nc1ccc2c(c1)OCCO2 (stereo unspecified) | 103 |
| COc1cccc(NC(=O)N2CCN(c3nnnn3-c3ccccc3)CC2)c1 | 86.7 |
| O=C(Cn1c(=O)oc2ccccc21)N1CCN(S(=O)(=O)c2ccccc2)CC1 | 98.3 |
| CC(C)(C)c1ccc(NC(=S)NCc2cccnc2)cc1 | 103 |
| O=S(=O)(c1ccc(OCC(O)CN2CCC(Cc3ccccc3)CC2)cc1)N1CCOCC1 (stereo unspecified) | 91.8 |
| C/C(=N\NC(=O)c1cnccn1)c1ccc([N+](=O)[O-])cc1 | 107 |
| N/C(=N\OC(=O)COc1ccc([N+](=O)[O-])cc1)c1cccnc1 | 109 |
| O=C1CC(Nc2ccc(N3CCOCC3)cc2)C(=O)N1Cc1ccccc1 (stereo unspecified) | 111 |
| Cc1cc(SCC2=NNC(=O)C2)c(Cl)cc1Cl | 104 |
| CC(C)Cc1nc2oc3c(NCC(C)O)ncnc3c2c2c1CCCC2 (stereo unspecified) | 85.5 |
| CCCCc1nc2sc3c(=O)[nH]cnc3c2c2c1CCCC2 | 105 |
| CCCCc1cc(C(=O)Cc2ccccn2)c(O)cc1O | 90.9 |
| COc1ccc(C(=O)OCC(=O)c2c(N)n(C)c(=O)n(C)c2=O)cc1OC | 87.8 |

| Structure (SMILES) | viability [%] |
| --- | --- |
| NC(=O)C1Cc2ccccc2CN1C(=O)c1nn(Cc2ccccc2)c(=O)c2ccccc12 (stereo unspecified) | 97.3 |
| Cc1cccc2nc(C(=O)Nc3cccc(C(=O)NC4CC4)c3)cn12 | 96.1 |
| Cc1onc(-c2ccccc2)c1CNC(=O)C1COc2ccccc2O1 (stereo unspecified) | 81 |
| O=C(O)Cc1ccc(N=Nc2c(O)c(C(=O)O)cc3ccccc23)cc1 | 120 |
| Nc1cccc2cc(S(=O)(=O)O)ccc12 | 104 |
| O=C1CC(N2CCOCC2)C(=O)N1c1ccc(Cl)cc1 (stereo unspecified) | 95.9 |
| O=C(O)c1ccc2c(c1)C1C=CCC1C(c1ccncc1)N2 (stereo unspecified) | 95.9 |
| S=C1NC2(CCCCCC2)N=C1c1ccccc1 | 124 |
| CC(NC(=O)c1ccco1)C1CCCO1 (stereo unspecified) | 106 |
| S=c1[nH]nc(Cn2nnc3ccccc32)n1-c1ccccc1 | 96.5 |
| COc1cc(/C=C(\CC(=O)O)c2nc3ccccc3s2)cc(OC)c1O | 81.9 |
| COc1ccccc1/C=C/C=C1N=C(/C=C/c2ccc(Cl)cc2)OC/1=O | 87.7 |
| COc1cc(/C=N/NC(=O)c2ccc(NS(=O)(=O)c3cccs3)cc2)cc(OC)c1O | 93.2 |
| C/C=C/c1ccc(OCC(=O)N2CCc3cc(OC)c(OC)cc3C2)c(OC)c1 | 87.1 |
| CCc1ccccc1NC(=O)N1CCc2ccccc21 | 88.4 |
| CCN1CNC(=S)N(CCc2ccccc2)C1 | 102 |
| Cc1cc(C)n2nc(C(=O)OCC(=O)N(C)CC(=O)Nc3ccc(F)cc3)nc2n1 | 84.1 |
| CCN1CCN(C(=O)CN(C)S(=O)(=O)c2ccc(OC)c(C)c2)CC1 | 87.7 |
| CCOC(=O)CNC(=O)Cn1cnc2c(nnn2-c2ccc(F)cc2)c1=O | 97.2 |
| COC/C=C/C1=CC2=CC(=O)C(C)(OC(=O)C3CCCC3)C(=O)C2=CO1 (stereo unspecified) | 100 |
| Clc1ccccc1N=Nc1ccccn1 | 89.9 |
| COc1cc(OC)c2c(c1O)OC(c1ccccc1)CC2=O (stereo unspecified) | 105 |
| CCOC(=O)C1CCCC12Nc1cccc3cccc(c13)N2 (stereo unspecified) | 84.6 |

| Structure (SMILES) | viability [%] |
| --- | --- |
| Cc1noc(C)c1COc1ccc(C(=O)OCC(=O)N2c3ccccc3NC(=O)C2(C)C)cc1 | 102 |
| CCOc1ccc(NC(=O)C2CCCN(S(=O)(=O)c3c(C)nn(C)c3C)C2)cc1 (stereo unspecified) | 93 |
| CC(=O)c1sc(C(=O)O)c(-c2ccco2)c1-c1ccco1 | 115 |
| Cc1cc(CN2C(=O)c3ccccc3C2=O)cc(N2CCOCC2)c1 | 84 |
| O=C(CCN1C(=O)c2ccccc2C1=O)NCc1ccco1 | 108 |
| CCCC(=O)C1=C(N(C)c2ccccc2)CC(C)(C)CC1=O | 99.3 |
| O=C(Nc1cccnc1)c1sc(Nc2ccccc2F)nc1-c1ccccc1 | 89 |
| O=C(COc1ccccc1Cl)c1ccc[nH]1 | 94.5 |
| C/C(=N\n1c(C)nc2ccccc2c1=O)c1ccc(C)o1 | 108 |
| COc1ccc(N=C2NC(=O)/C(=C\C=C\c3ccco3)S2)cc1 | 101 |
| O=C(O)C(Cc1ccccc1)N1C(=O)/C(=C/C=C/c2ccco2)SC1=S (stereo unspecified) | 106 |
| O=C1/C(=C\c2ccco2)NC(=S)N1c1ccccc1 | 91.4 |
| O=C(O)c1cc(N2N=C(C(F)(F)F)/C(=C/C=C/c3ccco3)C2=O)ccc1Cl | 99.9 |
| O=C1NN(c2cccc(Br)c2)C(=O)/C1=C\c1ccccc1 | 93.1 |
| COC(=O)C1=C(C)N(Cc2ccccc2)C(=O)/C1=C\c1ccco1 | 90.4 |
| O=C(Nc1ccc(Cl)cc1)Nc1ccc(N2CCC(C(F)(F)F)CC2)nc1 | 97.4 |
| CC1CC(C)CN(C(=O)CSCC(=O)O)C1 (stereo unspecified) | 96.8 |
| Cn1c(C(=O)N[C@@H](C(=O)O)c2ccccc2)cc2cc(Cl)ccc21 | 98.7 |
| C#Cc1ccc([C@H]2C=C(C(=O)N3CCOCC3)O[C@@H](OCc3ccc(CO)cc3)C2)cc1 | 98.9 |
| Cc1cc(=O)n2nc(N3CCCC(C(=O)NC4CCC(C)CC4)C3)sc2n1 (stereo unspecified) | 91.6 |
| O=C(O)Cc1cccc(=O)c(O)c1C(=O)O | 92.9 |
| COc1cc(NC(=O)c2noc3c2CCC3)c(OC)cc1Cl | 85.2 |
| CCOC(=O)C(=O)NCc1ccc(/C=C2/N=C(C)C(C(=O)OCC)=C2O)o1 | 101 |

| Structure (SMILES) | viability [%] |
| --- | --- |
| CN(C)c1nc(OCCNC(=O)COc2ccc(Cl)cc2Cl)nc(N2CCOCC2)n1 | 95.2 |
| CC(=O)c1ccc(-c2nnc(CCC(=O)N(C)Cc3c(C)nc4ccccn34)o2)s1 | 104 |
| CC(=O)Nc1nnc(-c2c(-c3c(Cl)cccc3Cl)noc2C)o1 | 95.8 |
| CC1CCC/C(=C\Nc2ccc(O)cc2)C1=O (stereo unspecified) | 94.1 |
| CCC1CCC2(CC1)NC(=O)N(CC(=O)Nc1ccc(OC)c(Cl)c1)C2=O (stereo unspecified) | 109 |
| C=C(C)C(=O)Nc1cccc(C2=NOC3(C2)C[C@H](C(N)=O)N(C(=O)COc2ccc(Cl)cc2)C3)c1 (stereo partly specified) | 95.8 |
| Cc1nc2nc(-c3ccco3)nn2c(C)c1Cl | 101 |
| CC(=O)Nc1ccc(N=Nc2ccccc2)cc1 | 88.4 |
| O=S(=O)(O)c1cc(O)c2ccc(Nc3ccccc3)cc2c1 | 100 |
| CCn1c(SC(C)C(=O)O)nc2sc3c(c2c1=O)CCC3 (stereo unspecified) | 104 |
| COc1ccc(N/N=C(\C#N)C(=N)SCc2ccccc2)cc1 | 105 |
| CC(=O)c1ccccc1NC(=O)COC(=O)CN1C(=O)C2CCCCC2C1=O (stereo unspecified) | 85.4 |
| Cc1cc2cc3c(=O)[nH]c(=O)nc-3n(CC(O)C(O)C(O)CO)c2cc1C (stereo unspecified) | 89.7 |
| CN(CCO)CC(O)CN(c1ccccc1)c1ccccc1 (stereo unspecified) | 103 |
| Oc1cc2c(cc1O)[C@H]1c3ccc(O)c(O)c3OC[C@@]1(O)C2 | 103 |
| C(=C\c1ccco1)/c1ccc2ccccc2n1 | 89.1 |
| O=C(O)c1ccc(-n2cccc2/C=C2/NC(=O)N(c3cccc(Cl)c3)C2=O)cc1 | 101 |
| O=C(O)c1ccc(-n2cccc2/C=C2/NC(=O)N(c3ccccc3)C2=O)cc1 | 103 |
| COc1ccc(CCN2CC(C(=O)NCC(c3ccccc3)N(C)C)CC2=O)cc1OC (stereo unspecified) | 113 |
| CN1CCN(C(=O)c2ccc(N(C)S(=O)(=O)c3cccs3)cc2)CC1 | 108 |
| COC1=CC(=O)C(C2CC(=O)c3c(O)cc(O)cc3O2)=CC1=O (stereo unspecified) | 93.2 |
| Cc1c(O)cc2c(c1O)C(=O)CC(c1ccc(O)cc1)O2 (stereo unspecified) | 94.6 |
| C(=N\Nc1nncn1/N=C/c1ccco1)/c1ccco1 | 90.5 |

| Structure (SMILES) | viability [%] |
| --- | --- |
| Cn1c(=O)c2c(ncn2CC(=O)N/N=C/C=C/c2ccco2)n(C)c1=O | 98.3 |
| COc1ccc(N2CCN(CC(=O)c3c(C)n(C)c4ccc(OC)cc34)CC2)cc1 | 89.2 |
| COc1ccc2[nH]c(C(=O)O)c(CCN3C(=O)c4cccc([N+](=O)[O-])c4C3=O)c2c1 | 89.3 |
| Cn1c2ccccc2c2ccc3c(c21)C(=O)C=CC3=O | 89.6 |
| Cc1ccc(N=Nc2ccc(N)cc2C)c(S(N)(=O)=O)c1 | 99.2 |
| O=C1CNC(=O)/C1=C/c1ccc(Br)cc1 | 89.6 |
| O=C(COC(=O)c1ccc(O)cc1O)NNC(=O)c1cccs1 | 99.2 |
| CC[n+]1ccc(C)c2cc(P(=O)(c3ccccc3)c3ccccc3)ccc21 | 83.4 |
| Cc1ccc(S(=O)(=O)n2ccc(=O)[nH]2)cc1 | 96.9 |
| O=C(CCS(=O)(=O)c1ccc(Br)cc1)NC1CCCC1 | 94.3 |
| Cc1cc(NS(=O)(=O)c2cc(Cl)sc2Cl)no1 | 94.2 |
| Cc1cc(O)cc(O)c1C(=O)Cc1cnn(-c2ccccc2)c1 | 89.1 |
| CCC1=C2CC[C@H]3C(=O)NC(=O)[C@H]3[C@H]2[C@@]2(Cc3ccccc3)C(=NCC(=O)OC)OC(=O)N2C1=O | 93.3 |
| CCN(CC)S(=O)(=O)c1cccc(NN=c2c(=O)c3ccccc3c2=O)c1 | 96.9 |
| CCc1ccc2c(c1)cc(C)c1nnc(SCC(=O)Nc3cc(OC)c(OC)cc3C(=O)O)n12 | 98.7 |
| COC/C=C/C1=CC2=CC(=O)C(C)(OC(=O)c3cnc4ccccc4n3)C(=O)C2=CN1c1ccccc1 (stereo unspecified) | 98.3 |
| Nc1ccc2c(O)cc(S(=O)(=O)O)cc2c1 | 92.7 |
| CCOC(=O)C1CCN(c2ncnc3cc(OC)c(OC)cc23)CC1 | 89.9 |
| O=C(O)C1OC(Oc2c(-c3ccc(O)c(O)c3)oc3cc(O)cc(O)c3c2=O)C(O)C(O)C1O (stereo unspecified) | 109 |
